# Assay results from ChEMBL document CHEMBL3988442, “University of Dundee, Small-Polar-MMV Screening Library” (2021).
# The whole screen tested about 48,000 compounds, of which about 13,000 (27%) showed an effect of 50% or more. The list shows a part of the results.
# Test system: Wolbachia pipientis
# Assay: Anti-Wolbachia Cell-Based Screen
# Assay type: functional
# Parameters: scale not given: in the data most compounds retested in dose-response had high values
# Settings: 5 µM
row,SMILES,Percent Effect [%]
1,O=C(c1ccco1)N1CC(S(=O)(=O)c2ccc(Cl)cc2)C1,72.73
2,CN(C)Cc1ccnc(C2CCCN2Cc2cc[nH]n2)n1 (stereo not given),-4.978
3,O=C(Nc1cc(F)ccc1OCC1CCCO1)N1CCCC1 (stereo not given),75.82
4,Cc1cc(C)nc(N2CCC(c3cccc(CCC(=O)O)n3)CC2)n1,80.96
5,O=C(O)C(F)(F)F.O=C(c1ccccn1)N1CCn2cnc(COCC3CC3)c2C1,22.66
6,CCCN(CCS(C)(=O)=O)C1CCc2ccccc2C1 (stereo not given),9.171
7,CC1COCCN1C(=O)c1cccc(OCc2cscn2)c1 (stereo not given),-3.154
8,CC(C)Nc1nc2c(cc1C(=O)NCC1CC1)CCN(S(C)(=O)=O)CC2.O=C(O)C(F)(F)F,8.623
9,OC[C@H]1CN(Cc2c(Cl)cccc2Cl)C[C@H]1CN1CCCCC1,2.429
10,CCc1noc(CNc2ccc(C(=O)N3CCCC(C)C3)cc2C)n1 (stereo not given),-0.296
11,CCC(c1nc(CC(C)C)nn1-c1ccccn1)n1cccn1 (stereo not given),-7.483
12,Cc1cc(C2CCCN2C(=O)COc2ccc(CC#N)cc2)no1 (stereo not given),-10.78
13,Cc1nc(NCCSc2ccccn2)c2c(C)noc2n1,2.263
14,COc1cccc(CN2CCc3nc(C(N)=O)sc3CC2)c1.O=C(O)C(F)(F)F,8.884
15,O=C(c1ncoc1-c1ccco1)N1CCCN(c2nccs2)CC1,-20.95
16,CN1CCOC(C(=O)N2CCC3(CCCCC3)C2)C1 (stereo not given),13.97
17,CN(C)C[C@H]1OC[C@@H]2CCN(S(=O)(=O)c3cccs3)C[C@@H]21.O=C(O)C(F)(F)F,-5.421
18,CN(C(=O)c1ccc(OCC(F)F)nc1)c1ccc2c(c1)CCO2,2.001
19,CCCC(NC(=O)c1cnccn1)c1nnc2ccccn12 (stereo not given),41.87
20,Cc1ccc(-c2ccnc(N3CCC4(CC3)CNC(=O)O4)n2)c(C)n1,5.789
21,O=C(NCCCn1cccn1)NCC(c1ccco1)N1CCCC1 (stereo not given),116.5
22,Cc1ncccc1OC1(C(=O)NCCNc2ccccc2)CCNCC1,-10.51

row,SMILES,Percent Effect [%]
1,Cc1cnn(C2CCCN(C(=O)c3ccc(Cn4ccnc4)cc3)C2)c1 (stereo not given),106.9
2,CCN(C)c1ccc(CNC(=O)CCn2cc(C)cn2)cc1F,-2.464
3,CCOC(=O)N1CCN(C(=O)C2CC(=O)N(c3ccccc3Br)C2)CC1 (stereo not given),18.95
4,CCS(=O)(=O)N1CCc2ncnc(C)c2CC1,-1.649
5,CNC(=O)CC1CCN(C(=O)NCC2(c3ccccc3F)CC2)CC1,17.39
6,CS(=O)(=O)NC[C@@H]1OC[C@H]2CN(Cc3ccccc3)CC[C@H]21.O=C(O)C(F)(F)F,107.1
7,COCC(=O)N1CCC(O)(CN2CCN(c3ccccc3)CC2)C1 (stereo not given),93.8
8,Cc1noc(OCCOc2ccc(C#N)cc2)n1,1.206
9,Cc1nnc(CN(C)CC(=O)N2CCCC(C(F)(F)F)C2)n1C (stereo not given),-17.87
10,CC(C)c1nc2c(n1C)CCN(CC(=O)Nc1ccncc1)C2,127.6
11,Cc1nc(CN2CCCC(NCc3csc(C(C)(C)C)n3)C2)no1 (stereo not given),82.03
12,O=C1CCC2(CCNCC2)CN1CCCOc1cccnc1,-10.24
13,COc1ccc(C)cc1CN1CCCC1Cn1nc(C)nc1C (stereo not given),2.525
14,Cn1nc(C2CCCC2)c(-c2ccc3c(c2)OCO3)c1N,-8.229
15,CN1CC(c2ccccc2)CC2(CCN(CC(=O)N(C)C)CC2)C1 (stereo not given),-1.357
16,CCC(C(=O)NC1(CN2CCOCC2)CCCC1)n1cccn1 (stereo not given),-7.135
17,Cc1cccc(N2CCN(C(=O)c3c(C)nn(C)c3C)CC2)c1C,34.44
18,Cc1cc(C(=O)N2CCCC2)ccc1NCCO,-9.298
19,Cn1nccc1C(=O)N1CCOC(Cc2ccc(F)cc2)C1 (stereo not given),-2.544
20,CCN(CC)CCn1cnc(-c2ccccc2)c1-c1cnc(C)s1,-4.484
21,Cc1ccccc1C(NC(=O)CCCS(C)(=O)=O)C(C)(C)C (stereo not given),-11.53
22,O=C(CN1CCCC1COc1ccccc1)NCc1ccccn1 (stereo not given),90.25

row,SMILES,Percent Effect [%]
1,CCc1ccsc1C(=O)N1CCS(=O)(=O)CC1,-3.186
2,CCc1noc(CC)c1CC(=O)N1CCC(C(=O)NC(C)C)CC1,-12.02
3,CC(C)c1cc(C(=O)NCCN2CCCS2(=O)=O)n[nH]1,-2.781
4,Cc1cnn(CCNCc2nnc(-c3ccc(F)cc3)o2)c1,123.4
5,CCOC(C)c1nc(CN2CCN(c3nccc(C)n3)CC2)cs1 (stereo not given),-8.527
6,CCn1c(CC2CCN(C(=O)C3CC(C(C)C)=NO3)CC2)nn(C)c1=O (stereo not given),5.338
7,CC[C@@]1(O)CCN(CCCOc2ccc(C(N)=O)cc2)C[C@H]1O,95.4
8,CC(=O)N1CCC(=O)N(C2CCCC2)Cc2ccccc21,106.7
9,CCNC(=O)[C@@H]1C[C@H](N)CN1c1cc(C(F)(F)F)nc(N2CCCC2)n1,-17.39
10,CSc1ccc(-c2nc(CN3CCC(CN)C3)c(C)o2)cc1 (stereo not given),-1.027
11,COCC(C)NC(=O)c1cn(C(C)C)cc2c(=O)[nH]nc1-2 (stereo not given),106.6
12,CN1[C@@H](C(=O)NCC2CC2)C[C@@H]2CN(Cc3ccsc3)C[C@@H]21.O=C(O)C(F)(F)F.O=C(O)C(F)(F)F,95.65
13,CC(NCc1cccnc1)c1ccc(OCC(=O)NC2CC2)cc1 (stereo not given),-5.583
14,O=C(c1cccc(-n2cccn2)c1)N1CCCOC(Cn2cccn2)C1 (stereo not given),8.514
15,Cc1nc(C)c(CN2CCOC[C@H](Oc3ccccc3)C2)s1,-8.964
16,CN1CCN(c2ccc(NS(=O)(=O)c3ccc(Br)s3)cc2C(=O)O)CC1,107.3
17,Cn1nc(COCC2CC2)c2c1CCN(Cc1ccco1)C2.O=C(O)C(F)(F)F,-12.11
18,CCC(C)N(Cc1ccncc1)C(=O)CCSC (stereo not given),-18.32
19,CSc1ccc(NC(=O)NCC(O)C2CC2)cc1F (stereo not given),-6.513
20,N#CCCCOc1cccc(CN2CCCC2c2ccc[nH]2)c1 (stereo not given),-9.513
21,CN(C)C(=O)CCC(=O)NCc1cccnc1-n1cnc2ccccc21,-4.725
